An excerpt weighted towards active compounds, which were near 0.58% of everything screened.
Eya2 phos inh: qHTS Assay for Inhibitors of the Phosphatase Activity of Eya2; hit rate 0.006% among 330,000; recombinant Eya2, OMFP fluorescence dephosphorylation (OMFP is methylfluorescein phosphate); Potency, µM (series often up to 76.9 µM), for the others: at the highest dose activity, negative = inhibition, actives largely listed as inhibitors; note: potency is the fitted concentration of half-maximal effect; % is set by controls: 0 for no effect and ±100 for the full control effect
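Eya2 protein (added as 0.2 uM solution) was preincubated with compound for 10 min at ambient temperature in 50 mM HEPES pH 7.5, 50 mM NaCl, 5 uM MgCl2, 0.05% BSA, 1 mM DTT. OMFP (added at 50 uM) then reacted 10 min; fluorescence read at 485/525 nm.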
CtBP-E1A blk: qHTS Assay for Inhibitors of the CtBP/E1A Interaction; CtBP / adenovirus E1A interaction (AlphaScreen); AlphaScreen GST-E1A/His-CtBP binding, 1536-well; hits give low values; activity change, % (no concentration beside the values); hit rate 0.49% among 340,000; AID 651724, 2012; in the data active = activity change below about -65%; inconclusive = mostly about -30% to -63%; note: % is set by controls: 0 for no effect and ±100 for the full control effect
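Steps: dispense buffer (Tris pH 8.0, NaCl 300 mM, TCEP 1 mM, BSA, Tween 20); add 5X protein mix (GST-E1A, His-CtBP, 125 nM each); pin 23 nL compound; 2 h at 37 °C, dark; add 5X beads (50 ug/mL); 1 h; read.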
Six1-Eya2 inh: qHTS Assay for Inhibitors of the Six1/Eya2 Interaction; AlphaScreen GST-Six1/His-Eya2 binding, biochemical; hits give low values; activity change, % (test concentration not listed); hit rate 0.56% among 360,000; Homeobox protein SIX1 (Homo sapiens) + Protein phosphatase EYA2 (Homo sapiens), …; AID 651725, 2012; in the data active = activity change below about -65%; inconclusive = mostly about -30% to -63%; note: % is set by controls: 0 for no effect and ±100 for the full control effect
Target sequence (O00167 whole entry, looked up): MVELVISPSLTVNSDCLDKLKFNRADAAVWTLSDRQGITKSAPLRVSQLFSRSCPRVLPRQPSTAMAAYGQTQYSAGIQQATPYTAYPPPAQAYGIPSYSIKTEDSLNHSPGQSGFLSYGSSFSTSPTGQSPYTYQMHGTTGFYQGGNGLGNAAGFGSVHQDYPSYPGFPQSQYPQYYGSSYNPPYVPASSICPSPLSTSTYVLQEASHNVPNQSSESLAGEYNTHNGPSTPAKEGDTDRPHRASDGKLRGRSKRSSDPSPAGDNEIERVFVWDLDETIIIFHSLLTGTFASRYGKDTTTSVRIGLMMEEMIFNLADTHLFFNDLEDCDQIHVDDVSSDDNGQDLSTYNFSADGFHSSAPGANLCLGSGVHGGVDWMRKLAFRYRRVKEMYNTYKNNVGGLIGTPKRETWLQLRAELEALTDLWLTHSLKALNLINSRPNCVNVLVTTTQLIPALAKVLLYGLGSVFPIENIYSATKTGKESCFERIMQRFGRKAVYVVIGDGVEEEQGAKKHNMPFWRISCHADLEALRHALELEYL
Target sequence (Q15475 whole entry, looked up): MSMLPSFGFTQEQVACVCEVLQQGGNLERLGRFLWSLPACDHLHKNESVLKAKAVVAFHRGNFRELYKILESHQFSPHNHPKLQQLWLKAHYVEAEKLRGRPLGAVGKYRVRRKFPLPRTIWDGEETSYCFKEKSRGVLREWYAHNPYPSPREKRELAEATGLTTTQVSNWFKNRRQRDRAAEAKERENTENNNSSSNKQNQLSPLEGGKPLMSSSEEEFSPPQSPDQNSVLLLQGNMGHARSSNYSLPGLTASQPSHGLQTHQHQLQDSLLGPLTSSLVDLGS
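AlphaScreen luminescence read after one hour at 37 °C in darkness. Pin-transferred compounds met GST-Six1 and His-Eya2 protein (5X stock 250 nM/500 nM) plus glutathione donor and Ni-chelate acceptor beads (5X, 50 ug/mL).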
Glioma ERSR ind: qHTS for Inducers of the Endoplasmic Reticulum Stress Response (ERSR) in Human Glioma: qHTS; U87-MG GRP78 promoter luciferase reporter, 16 h; Potency, µM, without a hit: at the highest dose activation, hits mostly activators; hit rate 0.02% among 420,000; note: potency is the fitted concentration of half-maximal effect; series mostly up to about 76 µM; % of control where 0% means no effect; nearly all actives have a fitted effect of over 35% in size
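ERSR induction read as luciferase luminescence (Bright-Glo, 10 min at room temperature) in stably transfected human U87-MG glioma cells exposed to compounds for 16 h, using GRP78 as sensor.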
An asterisk follows results filed as active; u = inconclusive; x = no result shown. Unless noted, calls come from the whole dose curve; as a rule, active = well fitted curve in the direction sought with a large enough effect; inconclusive = small, poorly fitted or top-dose-only effect, or another doubt; inactive = no such curve, though single readings can be large; an effect the other way counts as inactive or inconclusive.

SMILES | Eya2 phos inh | CtBP-E1A blk | Six1-Eya2 inh | Glioma ERSR ind
CC(NC(=O)c1cccnc1)c1nnc2n1CCN(Cc1ccc(F)cc1F)CC2 (centres undefined) | x | x | x | -5%
COc1cccc(Cn2cnc3c(cnn3C(C)(C)C)c2=O)c1 | x | x | x | -2%
COc1ccc(CCNc2nc(=S)[nH]c3cc(OC)c(OC)cc23)cc1OC | 0% | x | -88* | -2%
CCCCC(=O)NC(c1ccc(N(C)C)cc1)c1ccc2cccnc2c1O (centres undefined) | -22% | -91* | -70* | -3%
Cc1nc(N)sc1-c1csc(Nc2ccccc2)n1 | -12% | u | u | 5%
Cc1ccc(/C=N\NC(=O)COc2ccc(C)cc2[N+](=O)[O-])cc1 | -8% | 2 | -1 | -1%
O=C1C(C=Nc2ccccc2O)=C(O)c2ccccc21 | 8% | u | -20 | 3%
CCOc1ccc2nc3cc(N=Nc4ccc(N)nc4N)ccc3c(N)c2c1 | x | -76* | u | -10%
CC(C)C(=O)NC(c1ccco1)c1ccc2cccnc2c1O (centres undefined) | 2% | -91* | -93* | 2%
COc1cc(=O)n2c(c1C(=O)N(C)Cc1nccs1)CCN(Cc1cc(C)cc(C)c1)CC2 | x | x | x | -3%
O=C1C(Cl)=C(Nc2ccccc2)C(=O)c2ccccc21 | 2% | -9 | -3 | -11%
COc1ccc(CCNc2cc(=O)[nH]c(N)n2)cc1 | 6% | -80* | -69* | 0%
CCN(CC)c1ccc(/C=N/NC(=O)c2c(Cl)cnn2C)c(O)c1 | 8% | -91* | -90* | 1%
O=C(c1cnn(-c2nccc(-c3ccccc3F)n2)c1C1CC1)N1CCN(CCO)CC1 | x | x | x | -3%
Cc1ccc(NC(=O)c2cc(S(=O)(=O)N(C)C)ccc2N2CCCC2)cc1F | -16% | -1 | -6 | 32µM*
COc1cccc(C(=O)Oc2c(CN3CCOCC3)cc(Cl)c3cccnc23)c1 | -3% | -91* | -88* | -1%
CC(C)(C)n1ncc2c(=O)n(Cc3ccc(Cl)cc3C(F)(F)F)cnc21 | x | x | x | -3%
CC(C)Cc1nc2cc(NS(=O)(=O)N(C)C)cc(C(=O)N3CCSCC3)c2n1C | x | x | x | 4%
CC(O)(COc1ccccc1)c1ccc2c(c1)CN(Cc1ccccn1)CCO2 (centres undefined) | x | x | x | -2%
CNC(=O)[C@@H]1C[C@H](NC2CCCCCCC2)CN1Cc1cccc(OC)c1OC | x | x | x | -3%
Cc1c(C(=O)N(C)C2CCOC2)cnn1-c1ncc2c(n1)-c1ccccc1CCC2 (centres undefined) | x | x | x | 3%
Cc1[nH]n(-c2ccccc2)c(=O)c1/C=N/NC(=O)c1ccc(O)cc1O | -4% | x | -91* | 5%
OCCN1CCN(Cc2ccc3c(c2)CN(Cc2cccc4ncccc24)CCO3)CC1 | x | x | x | -1%
CCOC(=O)c1c(C)[nH]c(C(=O)N/N=C\c2ccccc2O)c1C | -2% | -8 | -65* | -1%
Brc1ccc(N/N=C(/N=Nc2nn[nH]n2)c2ccccc2)cc1 | 3% | x | u | -5%
SMILES | Eya2 phos inh | CtBP-E1A blk | Six1-Eya2 inh | Glioma ERSR ind
Cc1c(CN(C)C)c2c(n1C)C(=O)c1ccc(Br)cc1-2 | -31% | 6 | -29 | -4%
COc1cc(=O)n2c(c1C(=O)NCc1nccs1)CCN(Cc1ccccc1F)CC2 | x | x | x | 2%
COC(=O)N/N=C/c1cc(Br)ccc1O | -1% | -1 | -9 | 0%
O=C(O)COc1ccccc1/C=N/NC(=O)c1cccc(S(=O)(=O)Nc2cccc(Cl)c2)c1 | 8% | -71* | u | -3%
N#CC(c1ccccc1)c1ccc2c(C(F)(F)F)cc(C(F)(F)F)nc2n1 (centres undefined) | -4% | -66* | -75* | -10%
Cc1cc([N+](=O)[O-])cc(/C=N\NC(=O)C2COc3ccccc3O2)c1O (centres undefined) | 4% | -72* | -87* | -3%
Cc1sc2nc(-c3ccccn3)[nH]c(=O)c2c1-c1ccccc1 | -3% | -83* | u | 3%
Cc1cc(C(=O)N/N=C/c2cc(N=Nc3ccccc3)ccc2O)n[nH]1 | -5% | -1 | -90* | 3%
CC(=O)OCC1OC(Sc2cccc3cccnc23)C(OC(C)=O)C(OC(C)=O)C1OC(C)=O (centres undefined) | 8% | -85* | -85* | u
O=C(/C=C/c1ccccc1)OCC(=O)c1c[nH]c2ccccc12 | -6% | -19 | -7 | 6%
CCOc1ccc2nc(SCC(=O)NCC3CCCO3)sc2c1 (centres undefined) | 3% | 0 | 9 | 3%
CCOc1ccc2[nH]c3nc(SCC(=O)NCC4CCCO4)nnc3c2c1 (centres undefined) | -8% | -86* | -90* | -2%
Cc1sc2nc3ccc(NCc4ccco4)nn3c(=O)c2c1C | 11% | u | -66* | -4%
COc1ccc(CCNC(=O)CSc2nn3c(=O)c(C)nnc3s2)cc1OC | -1% | u | -25 | -2%
COc1cccc(/C=N/NC(=O)c2cc(-c3cccn3C)n[nH]2)c1 | -7% | u | u | -1%
NC(=O)NC(=O)CC1S/C(=N/N=C2/NC(=O)CS2)NC1=O (centres undefined) | -2% | u | -78* | -6%
Oc1c(Cl)cc(Cl)cc1CNc1ccccn1 | 0% | u | -72* | 1%
Cc1cc2c(c(-c3cnccn3)c1)OC(CNC(=O)c1c(F)cccc1Cl)C2 (centres undefined) | x | x | x | -4%
COc1cccc(/C=N\NC(=O)Cn2nnc3ccccc32)c1O | -2% | -93* | -93* | -2%
COc1ccc(CCn2c(=N)c(C(=O)NCc3ccco3)cc3c(=O)n4ccccc4nc32)cc1OC | x | x | -74* | -2%
O=C(NCC1CCCO1)C(=O)N/N=C/c1cc(Cl)ccc1O (centres undefined) | 10% | -94* | -80* | -5%
COc1cc([N+](=O)[O-])cc(/C=N/NC(=O)c2ccc(C)nc2)c1O | 5% | -95* | -88* | -6%
COc1cc(C(=O)NCc2nnc(SCC(=O)Nc3cc(C)on3)o2)cc(OC)c1OC | -15% | 1 | -2 | -3%
CCN(Cc1ccncc1)Cc1ccc2c(c1)CN(C(=O)c1cccc(-n3nc(C)cc3C)c1)CCO2 | x | x | x | -4%
Cc1ccc(C(=O)O)cc1-c1ccc(/C=C2/NC(=O)N(c3ccccc3)C2=O)o1 | 14% | -20 | -74* | u
O=C(N/N=C/c1ccccc1O)c1cccc(C(F)(F)F)c1 | -8% | -81* | -79* | 0%
COc1ccc2c(c1)-c1nc(-n3ncc(C(=O)NC[C@@H]4CCCN5CCCC[C@H]45)c3C)ncc1CC2 | x | x | x | -2%
CC(C)(CNC(=O)c1cnn(-c2nccc(-c3cc4ccccc4o3)n2)c1C1CC1)N1CCOCC1 | x | x | x | 1%
C=CCc1cccc(/C=N/NC(=O)C[n+]2ccccc2)c1O | 2% | -91* | -89* | -6%

Compound activity (PubChem BioAssay)
